Assay outcomes (PubChem)
CYP2C19 inh: blockers of cytochrome P450 2C19 activity – biochemical, luminescence, ADME assay, primary screen | CYP2C19 Supersomes, luciferin-H EGE luminescence, 30 min | inhibition, % at 5 µM | P33261 | 96,000 tested, 21% active;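 active = CYP2C19 inhibition above a set limit at 5 µM in the primary screen, cut at about 50% in these data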;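 also: plate controls were negative control wells for no effect and 2.5 mM tranylcypromine positive control for full effect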
CYP2C9 inh: blockers of cytochrome P450 2C9 activity – biochemical, luminescence, ADME assay, primary screen. CYP2C9 Supersomes, luciferin-H conversion. inhibition, % at 5 µM. P11712. 96,000 tested, 20% active;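 active = blocking of liver enzyme CYP2C9 beyond about 50% at 5 µM, limit read from the data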
Target sequence (P11712 whole entry, looked up): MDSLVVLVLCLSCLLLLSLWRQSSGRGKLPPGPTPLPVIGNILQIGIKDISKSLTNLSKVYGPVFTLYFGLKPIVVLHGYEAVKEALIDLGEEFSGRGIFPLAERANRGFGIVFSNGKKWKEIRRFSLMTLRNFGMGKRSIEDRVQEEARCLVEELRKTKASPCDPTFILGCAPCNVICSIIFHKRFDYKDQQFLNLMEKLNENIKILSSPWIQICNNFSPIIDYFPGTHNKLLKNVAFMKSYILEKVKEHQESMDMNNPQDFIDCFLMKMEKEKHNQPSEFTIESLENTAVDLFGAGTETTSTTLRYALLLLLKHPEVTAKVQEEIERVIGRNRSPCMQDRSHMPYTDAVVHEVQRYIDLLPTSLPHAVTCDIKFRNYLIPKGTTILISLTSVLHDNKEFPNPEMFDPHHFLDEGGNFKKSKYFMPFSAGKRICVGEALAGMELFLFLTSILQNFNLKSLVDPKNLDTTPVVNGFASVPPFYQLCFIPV
CYP2C19 activ: human CYP2C19 activators, primary screen, biochemical, luminescence; AID 1025, 2008; recombinant CYP2C19, luciferin-H EGE luminescence; active compounds read high; 0 = fully inhibited enzyme, 1 = untreated enzyme; activation factor at 5 µM; 96,000 tested, under 10 active;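 active = activation factor of at least 2 at 5 µM in the primary screen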;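 also: 0 = wells with 2.5 mM tranylcypromine and 1 = vehicle-only wells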
CYP2C9 act: human CYP2C9 activators, primary screen, biochemical, luminescence; Cytochrome P450 2C9 (Homo sapiens), P11712; recombinant CYP2C9, luciferin-H conversion; active compounds read high; factor 1 = untreated enzyme, 0 = blocked; activation factor at 5 µM; 96,000 tested, 1.4% active;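 active = activation factor of 2 or more for CYP2C9 at a 5 µM dose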;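 also: 0 = sulfaphenazole-blocked wells and 1 = vehicle-only wells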
Numbers without * were called inactive. Only some compounds are listed: those with a hit (about 31% of all), similar ones and a draw of the others.

SMILES | CYP2C19 inh | CYP2C9 inh | CYP2C19 activ | CYP2C9 act
C=C(C)CSc1nnc([C@@H]2CCCN2C(=O)OC(C)(C)C)o1 | 47 | -1 | 0.5 | 1
O=C(CSc1nnc(C2CCCCC2)n1Cc1ccccc1)NCc1ccco1 | 43 | 66* | 0.6 | 0.3
COc1ccc(S(=O)(=O)Nc2ccc(NC(C)=O)cc2)cc1OC | 95* | 67* | 0.1 | 0.3
O=C(COC(=O)C1CCCN1C(=O)c1cccs1)Nc1ccc2c(c1)OCO2 (stereo not drawn) | 31 | 46 | 0.7 | 0.5
CCCCSc1nc2c(cc1C#N)CCC2 | 58* | 49 | 0.4 | 0.5
Cc1nnc(SCC(=O)Nc2ccc(N3CCOCC3)cc2)o1 | -9 | -6 | 1.1 | 1.1
O=S(=O)(NCC1CCCO1)c1cc(Cl)ccc1Cl (stereo not drawn) | 66* | -38 | 0.3 | 1.4
CN(Cc1ccccc1)C(=O)[C@H]1CCC(=O)N1Cc1ccco1 | 28 | 25 | 0.7 | 0.8
COc1ccc(OCCOC(=O)c2cccc(-n3cnnn3)c2)cc1 | 66* | 58* | 0.3 | 0.4
O=C(OCC(=O)N1CCN(C(=O)c2ccco2)CC1)c1ccc(S(=O)(=O)N2CCCCC2)cc1 | 1 | 60* | 1 | 0.4
Cc1ccc(NC(=O)/C=C/c2cccs2)c([N+](=O)[O-])c1 | -16 | -8 | 1.2 | 1.1
CCC(NC(=O)c1ccccc1NC(=O)c1ccc(C)cc1)C(=O)O (stereo not drawn) | -16 | -12 | 1.2 | 1.1
O=c1[nH]c2ccc(S(=O)(=O)N3CCN(c4ccccc4)CC3)cc2[nH]c1=O | 38 | 13 | 0.6 | 0.9
c1ccc(Cc2nc(-c3ccccn3)no2)cc1 | 33 | 15 | 0.7 | 0.8
COc1cccc(OC)c1-c1nn2c(-c3cc(-c4ccccc4)n[nH]3)nnc2s1 | 56* | 57* | 0.4 | 0.4
COc1ccc(Nc2nc(Nc3ccc(OC)cc3)nc(-n3[nH]c(=O)c(C)c3C)n2)cc1 | 11 | 18 | 0.9 | 0.8
COC(=O)c1sccc1NC(=O)CSc1ccc(Cl)cc1 | 6 | 17 | 0.9 | 0.8
Cc1c(C)n(C(=O)CSc2nc3ccccc3[nH]2)c2ccccc12 | 95* | 94* | 0.1 | 0.1
Cc1ccccc1SCc1noc(C(=O)NCC2CCCO2)c1C(=O)O (stereo not drawn) | 16 | -3 | 0.8 | 1
CSc1cccc(NC(=O)C2CCN(S(C)(=O)=O)CC2)c1 | 3 | -4 | 1 | 1
COc1cccc(NC(=O)COC(=O)c2ccc(S(=O)(=O)NCc3ccco3)cc2)c1 | 7 | 86* | 0.9 | 0.1
Cc1ccccc1N=C1NC(=O)CS1 | 1 | -4 | 1 | 1
CCOC(=O)N1CCN(C(=O)CN(C)S(=O)(=O)c2ccc(OC)c(OC)c2)CC1 | -5 | -44 | 1 | 1.4
Cc1ccc(NC(=O)COC(=O)c2ccn(C)n2)cc1 | 79* | 35 | 0.2 | 0.7
COc1ccc(N2CC(C)Cn3c2nc2c3c(=O)[nH]c(=O)n2C)cc1 (stereo not drawn) | 5 | 16 | 1 | 0.8
SMILES | CYP2C19 inh | CYP2C9 inh | CYP2C19 activ | CYP2C9 act
COc1ccc(C(=O)Nc2cc(C)nc3ccccc23)cc1OC | 36 | 24 | 0.6 | 0.8
Cc1cc(SCC(=O)N/N=C/c2ccc(O)cc2O)c(C)cc1Br | -9 | 33 | 1.1 | 0.7
O=C(COc1ccc(S(=O)(=O)N2CCCCC2)cc1)NC1CCCCC1 | 33 | 72* | 0.7 | 0.3
O=C(CCc1ccc(Oc2cc([N+](=O)[O-])cc([N+](=O)[O-])c2)cc1)N1CCCCC1 | 54* | 82* | 0.5 | 0.2
CCOC(=O)c1c(N2C(=O)C3CC(C)=C(C)CC3C2=O)sc(C)c1C (stereo not drawn) | 44 | 15 | 0.6 | 0.9
O=C(COC(=O)c1ccccc1NCc1ccco1)Nc1ccc2c(c1)OCO2 | 0 | 41 | 1 | 0.6
COc1cc(NC(=O)C2CCN(S(=O)(=O)c3cnc[nH]3)CC2)cc(OC)c1OC | 20 | 72* | 0.8 | 0.3
CC(=O)c1ccc(O)c(CO)c1 | -18 | -7 | 1.2 | 1.1
O=C(c1ccco1)N1CCN(Cc2nnnn2CCc2ccccc2)CC1 | 13 | 14 | 0.9 | 0.9
CCCCS(=O)(=O)NC1=NCN(Cc2ccco2)CN1 | 3 | 10 | 1 | 0.9
Brc1c(CSc2nc3ccccc3o2)nc2ncccn12 | 64* | -31 | 0.4 | 1.3
COCCN1Cc2cccc(C(=O)Nc3cccc(C)c3C)c2C1=O | 22 | 29 | 0.8 | 0.7
CC(NC(=O)CCSc1nc(-c2ccc3c(c2)OCO3)cc(C(F)(F)F)n1)c1ccccc1 (stereo not drawn) | 81* | 83* | 0.2 | 0.2
O=S(=O)(c1ccccc1)N(C1=NCCS1)S(=O)(=O)c1ccccc1 | 20 | -17 | 0.8 | 1.2
COc1ccc(-c2noc(CCC(=O)Nc3nc4ccccc4s3)n2)cc1 | 2 | 68* | 1 | 0.3
CCOC(=O)c1ccc(NS(=O)(=O)CC)cc1 | 67* | 80* | 0.3 | 0.2
CCOC(=O)N1CCC(NC(=O)CSCc2nc(-c3ccc(OC)c(OC)c3)oc2C)CC1 | 27 | 32 | 0.7 | 0.7
Cc1ccc(S(=O)(=O)N2CCCN(S(=O)(=O)C3CCS(=O)(=O)C3)CC2)cc1 (stereo not drawn) | 27 | -51 | 0.7 | 1.5
CCn1cnc2sc(C(=O)N(Cc3ccc(N(C)C)cc3)Cc3ccco3)c(C)c2c1=O | 88* | 98* | 0.1 | 0
Cc1cccc(NC(=O)CCn2nc(C)cc2C)c1 | 71* | -160 | 0.3 | 2.6*
CC(C)CC(=O)Nc1ccc(S(=O)(=O)NCc2ccco2)cc1 | -7 | 46 | 1.1 | 0.5
Cc1ccc(NCc2nnc(SCC(=O)Nc3cccc(O)c3)n2CC2CCCO2)c(C)c1 (stereo not drawn) | 67* | 81* | 0.3 | 0.2
CCC(OC(=O)c1nsc(Cl)c1Cl)C(=O)NCc1ccco1 (stereo not drawn) | 59* | 57* | 0.4 | 0.4
COc1ccc(/C=N/NC(=O)c2cc(-c3ccc(C)cc3C)nc3ccccc23)cc1COC(C)=O | 47 | 74* | 0.5 | 0.3
COc1ccc(OCc2nnc(SCC(=O)NCc3ccco3)o2)cc1 | 21 | 72* | 0.8 | 0.3
SMILES | CYP2C19 inh | CYP2C9 inh | CYP2C19 activ | CYP2C9 act
CN(CC(=O)NC1CCCCCCC1)S(=O)(=O)c1cccc2cccnc12 | 75* | -10 | 0.2 | 1.1
COc1cccc(CN(C(=O)c2cc3ccccc3oc2=O)C2CC2)c1 | 79* | -136 | 0.2 | 2.4*
COc1ccc(OCC(=O)Nc2ccc(S(=O)(=O)Nc3cc(C)nc(C)n3)cc2)cc1 | 14 | 14 | 0.9 | 0.9
COc1ccc(OC)c(N2C(=O)C(Cl)=C(N3CCOCC3)C2=O)c1 | 60* | 22 | 0.4 | 0.8
CN(CC(=O)Nc1cccc2ccccc12)c1ccc(S(=O)(=O)N2CCOCC2)cn1 | -15 | 20 | 1.1 | 0.8
CSc1ccccc1NC(=O)Cn1c(-c2cscn2)nc2ccccc21 | 98* | 78* | 0 | 0.2
O=C(NCc1cccs1)N[C@@H](Cc1ccccc1)C(=O)O | 8 | 6 | 0.9 | 0.9
COc1ccc(-c2[nH]ncc2-c2ccc(Cl)cc2)c(O)c1 | 75* | 43 | 0.3 | 0.6
